This is a sample that favours compounds with a hit; in the whole collection about 10% have one here.
RORg inh: ROR gamma (mouse) transcription inhibition | P51450 | hit rate 5.4% among 310,000 | Drosophila S2 Gal4-RORgamma UAS-luciferase reporter, 20 h | Potency, µM (titrated, usually from 53.6 µM), usual class: inhibitors; further: nearly all actives have a fitted effect of over 60% in size
Target sequence (P51450 whole entry, looked up, the tested form may be a part): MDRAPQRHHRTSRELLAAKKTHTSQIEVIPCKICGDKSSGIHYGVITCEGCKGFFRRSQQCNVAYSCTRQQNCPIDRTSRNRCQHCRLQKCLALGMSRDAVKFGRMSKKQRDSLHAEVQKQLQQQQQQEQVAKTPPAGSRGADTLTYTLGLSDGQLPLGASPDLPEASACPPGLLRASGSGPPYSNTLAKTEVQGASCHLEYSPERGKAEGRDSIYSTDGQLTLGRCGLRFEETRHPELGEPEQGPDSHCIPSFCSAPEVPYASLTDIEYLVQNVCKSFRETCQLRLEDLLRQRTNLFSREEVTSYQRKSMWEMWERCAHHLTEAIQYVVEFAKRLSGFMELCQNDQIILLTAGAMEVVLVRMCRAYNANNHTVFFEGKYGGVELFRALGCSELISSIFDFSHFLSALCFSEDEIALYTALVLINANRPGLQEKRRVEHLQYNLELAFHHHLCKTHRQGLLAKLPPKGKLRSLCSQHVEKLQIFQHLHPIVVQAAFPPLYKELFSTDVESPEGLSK
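Stably transfected Drosophila Schneider cells are the test system, with ROR gamma fused to Gal4 and luciferase under UAS control; luminescence is read after 20 hr of 700 uM copper sulfate induction at ambient temperature.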
ELG1 repair inh: inhibitors of ELG1-dependent DNA repair in HEK293T cells; HEK293T ELG1-luciferase reporter, luminescence, 16 h; DNA damage induced by 5-fluorouridine; hit rate 2.3% among 330,000; Potency, µM (highest dose often 46.1 µM), actives largely listed as inhibitors; further: nearly all actives have a fitted effect of over 55% in size
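Step one: seed 2,000 cells per well. Step two: pin-transfer compound or DMSO alongside 5-fluorouridine. Step three: incubate 16 hr, 37 °C, 5% CO2. Step four: add ONE-Glo, wait 30 min, read luminescence.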
MCF10A rerep: DNA re-replication induction in MCF 10a cells | hit rate 2.9% among 350,000 | MCF 10A DNA re-replication, Hoechst nuclear intensity, 48 h | Potency, µM (series often up to 46.1 µM), usual class: activators; further: nearly all actives have a fitted effect of over 50% in size
Gal4-VP16 FLuc: inhibits Gal4-VP16 luciferase reporter, ROR gamma counter-screen; Drosophila S2 Gal4-VP16 UAS-luciferase, luminescence, 20 h; Potency, µM (doses to about 53.6 µM), most hits filed as inhibitors; hit rate 3.5% among 310,000; AID 2546;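 further: Gal4-VP16 expression switched on by copper sulfate through the metallothionein promoter; nearly all actives have a fitted effect of over 50% in size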
SW480 rereplic: induces DNA re-replication in SW480 colon adenocarcinoma cells; Potency, µM (titrated, usually from 46.1 µM), usual class: activators; hit rate 1.8% among 340,000; SW480 DNA re-replication, Hoechst DNA content imaging, 48 h; further: nearly all actives have a fitted effect of over 55% in size
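First, 250 cells per well were seeded. Next, compound or vehicle (23 nL) was pinned in, plates sat 48 hr at 37 C. Finally Hoechst was added for 40 min before fluorescence scanning.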
Hits are given with their value. The call rests on the fitted dose curve; in most records, active means well fitted curve in the direction sought with a large enough effect; inconclusive means small, poorly fitted or top-dose-only effect, or another doubt; inactive means no such curve, though single readings can be large; an effect the other way counts as inactive or inconclusive.

For COc1ccc(OC)c(Nc2nc(-c3ccncc3)nc3ccccc23)c1 the results were RORg inh inactive, ELG1 repair inh inconclusive, MCF10A rerep inconclusive, Gal4-VP16 FLuc inactive and SW480 rereplic inconclusive.
Screening O=C1CCc2cc(S(=O)(=O)NCCc3ccccc3)cc3c2N1CC3 returned ELG1 repair inh inconclusive, MCF10A rerep inactive and SW480 rereplic inactive.
Screening O=C1C(C2=C(O)c3ccccc3C2=O)=Nc2ccccc21 returned RORg inh inactive, ELG1 repair inh inactive, MCF10A rerep 23µM, Gal4-VP16 FLuc inconclusive and SW480 rereplic inconclusive.
For COc1ccc(/C=N/NC(=O)c2ccn[nH]2)cc1COc1ccc(Cl)cc1 the results were RORg inh inactive, ELG1 repair inh inactive, MCF10A rerep inconclusive, Gal4-VP16 FLuc inactive and SW480 rereplic inconclusive.
For Cn1cc(CNCc2ccc(OC(F)(F)F)cc2)c(-c2ccc3c(c2)OCCO3)n1 the results were RORg inh 10µM, ELG1 repair inh inactive, MCF10A rerep inconclusive, Gal4-VP16 FLuc 3.5µM and SW480 rereplic inactive.
For COc1ccc(C(=O)Nc2ccccc2C(=O)NCc2ccco2)cc1OC the results were RORg inh inactive, ELG1 repair inh 15µM, MCF10A rerep inconclusive, Gal4-VP16 FLuc inactive and SW480 rereplic inactive.
Cc1cc(NC(=O)CN2CCOCC2)n(-c2ccccc2)n1 was read as RORg inh inactive, ELG1 repair inh inactive, MCF10A rerep inactive, Gal4-VP16 FLuc inactive and SW480 rereplic inactive.
`CC1CCCN(C(=O)c2ccc([N+](=O)[O-])o2)C1` (stereo unspecified) gave RORg inh inconclusive, ELG1 repair inh inactive, MCF10A rerep inactive, Gal4-VP16 FLuc inactive and SW480 rereplic inconclusive.
For Cc1cc(C)c2c(=O)n(CC(=O)Nc3ccc(Br)c(C)c3)sc2n1 the results were RORg inh 13µM, ELG1 repair inh inactive, MCF10A rerep inconclusive, Gal4-VP16 FLuc inconclusive and SW480 rereplic inconclusive.
For CN(C(=O)Cn1nnc(-c2cccnc2)n1)C1CCCCC1 the results were RORg inh inactive, ELG1 repair inh inactive, MCF10A rerep inactive, Gal4-VP16 FLuc inactive and SW480 rereplic inactive.
Cc1ccc(C(=O)NNC(=O)c2ccc(S(=O)(=O)N(C)c3ccccc3)cc2)cc1 was read as ELG1 repair inh inactive, MCF10A rerep inactive and SW480 rereplic inactive.
Screening O=C(COc1ccccc1[N+](=O)[O-])Nc1cc(Cl)ccc1C(=O)O returned RORg inh inactive, ELG1 repair inh inactive, MCF10A rerep inactive, Gal4-VP16 FLuc inactive and SW480 rereplic inactive.
For CC(Sc1c[nH]c2ccccc12)C(=O)O (stereo unspecified) the results were RORg inh inactive, ELG1 repair inh inactive, MCF10A rerep 8.2µM, Gal4-VP16 FLuc inactive and SW480 rereplic inconclusive.
For Cc1ccc(C(=O)Nc2nnc(-c3ccco3)o2)cc1C the results were RORg inh 0.631µM, ELG1 repair inh inconclusive, MCF10A rerep inconclusive, Gal4-VP16 FLuc 0.891µM and SW480 rereplic inactive.
`Cc1ccc(CNC(=O)c2nn(C)c(C)c2[N+](=O)[O-])cc1` gave RORg inh inactive, ELG1 repair inh inactive, MCF10A rerep inactive, Gal4-VP16 FLuc inactive and SW480 rereplic 0.52µM.
For CCOC(=O)[C@H]1[C@H]2COc3ccc(C)cc3[C@@H]2N2C(=O)CN(C)C(=O)[C@@]12C the results were MCF10A rerep inactive and SW480 rereplic inactive.
`COc1cc(N=c2ssnc2Cl)cc(OC)c1OC` gave RORg inh inconclusive, ELG1 repair inh inactive, MCF10A rerep inconclusive, Gal4-VP16 FLuc 16µM and SW480 rereplic inactive.
Screening O=C(O)c1ccc(/C=N/O)cc1 returned RORg inh inactive, ELG1 repair inh inactive, MCF10A rerep inactive, Gal4-VP16 FLuc inactive and SW480 rereplic inactive.
COc1ccc(NC(=S)c2ccc(N(C)C)cc2)cc1 was read as RORg inh inconclusive, ELG1 repair inh inconclusive, MCF10A rerep inactive, Gal4-VP16 FLuc inactive and SW480 rereplic inactive.
Screening CCCC(=O)NC(c1cccs1)c1cc(Cl)c2cccnc2c1O (stereo unspecified) returned RORg inh 0.398µM, ELG1 repair inh inactive, MCF10A rerep inactive, Gal4-VP16 FLuc 0.501µM and SW480 rereplic 1.3µM.
CN1CCN(C(=S)NC(=O)c2ccccc2Cl)CC1 was read as RORg inh 14µM, ELG1 repair inh inactive, MCF10A rerep inactive, Gal4-VP16 FLuc 18µM and SW480 rereplic inactive.
For COc1ccccc1NC(=O)CN1CCC(n2nnc3cc(F)ccc32)CC1 the results were RORg inh inactive, ELG1 repair inh 20.6µM, MCF10A rerep inactive, Gal4-VP16 FLuc inactive and SW480 rereplic inactive.
`Cc1c(OCC(=O)NCCN2CCOCC2)ccc2c(-c3ccccc3)cc(=O)oc12` gave RORg inh inactive, ELG1 repair inh inactive, MCF10A rerep inactive, Gal4-VP16 FLuc inactive and SW480 rereplic inactive.
Screening CC(=S)/C=C1\Sc2ccccc2N1C returned RORg inh 5µM, ELG1 repair inh inconclusive, MCF10A rerep inactive, Gal4-VP16 FLuc 10µM and SW480 rereplic inactive.
Screening C=CCN1C(=O)/C(=C2/C(=O)N(CC(=O)O)c3ccccc32)S/C1=N/c1nccs1 returned RORg inh inactive, ELG1 repair inh inactive and Gal4-VP16 FLuc inactive.
Screening CCOc1ccc(NC(=S)Nc2ccc(OCc3ccccc3)cc2)cc1 returned RORg inh inconclusive, ELG1 repair inh inconclusive, MCF10A rerep inactive, Gal4-VP16 FLuc 22µM and SW480 rereplic inactive.
For O=C(NCc1cccc(C(F)(F)F)c1)N1CCN(C(=O)c2ccccc2)CC1 the results were ELG1 repair inh inconclusive, MCF10A rerep inactive and SW480 rereplic inactive.
Cc1ccc(NC(=O)C2=C(c3ccccc3)S(=O)(=O)CCS2(=O)=O)cc1 was read as RORg inh 0.63µM, ELG1 repair inh inconclusive, MCF10A rerep inconclusive, Gal4-VP16 FLuc 5µM and SW480 rereplic 2.1µM.
For CC(C)(C)c1ccc(C(=O)NNC(=S)NCC2CCCO2)cc1 (stereo unspecified) the results were RORg inh 4µM, ELG1 repair inh inactive, MCF10A rerep inactive, Gal4-VP16 FLuc inconclusive and SW480 rereplic inactive.
Cc1ccc(Cn2nnc3c(=O)n(CC(=O)N4CCN(c5ccccc5)CC4)cnc32)cc1 was read as RORg inh inactive, ELG1 repair inh 15µM, MCF10A rerep inconclusive, Gal4-VP16 FLuc inactive and SW480 rereplic inactive.
`Cc1ccc(NC(=S)N=Nc2c(O)n(C)c3ccc(S(=O)(=O)N4CCOCC4)cc23)cc1C` gave RORg inh 0.708µM, ELG1 repair inh inactive, MCF10A rerep inconclusive, Gal4-VP16 FLuc 3.16µM and SW480 rereplic inactive.
`Cc1cccc(OCc2n[nH]c(=S)n2-c2ccccc2)c1` gave RORg inh 2.2µM, ELG1 repair inh inactive, MCF10A rerep inactive, Gal4-VP16 FLuc inconclusive and SW480 rereplic inactive.
Screening CCOC(=O)N1CCN(C/C(C)=C/c2ccccc2)CC1 returned RORg inh inactive, ELG1 repair inh inactive, MCF10A rerep inactive, Gal4-VP16 FLuc inactive and SW480 rereplic inactive.
Screening COc1cc(C(=O)NCc2ccncc2)cc(OC)c1OC returned RORg inh inactive, ELG1 repair inh inconclusive, MCF10A rerep inactive, Gal4-VP16 FLuc inactive and SW480 rereplic inactive.
